Measurements taken from PubChem BioAssay (NCI).
Compounds without any hit were thinned out: in the full panel of roughly 83,000, 20% have a hit.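 In brief: 96-well plates, 48 h treatment, single concentration, percent growth endpoint.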 Values without a mark were called inactive. The source made the active and inactive calls. The calls were made as follows: active = growth percent below 10; inactive = the rest.

Legend:
Experiment in all cases: NCI-60 one-dose screen, 48 h (100 = growth as untreated, 0 = no growth, -100 = all killed)
Settings in all cases: 10 µM unless noted
[1] = test system: T-47D breast
[2] = test system: BT-549 breast
[3] = test system: MDA-MB-435 melanoma
[4] = test system: SW-620 colon
[5] = test system: MCF7 breast
[6] = test system: HCT-116 colon
[7] = test system: HCC-2998 colon
[8] = test system: KM12 colon
[9] = test system: MDA-MB-468 breast

## O=C(O)Cn1c(O)c(/C=C2/C=c3cc4c(cc3=NC2=O)OCCO4)sc1=S
[1]
  growth: 104%
[2]
  growth: 104%
[3]
  growth: 102%
[4]
  growth: 113%
[5]
  growth: 86.3%
[6]
  growth: 103%
[7]
  growth: 109%
[8]
  growth: 104%
[9]
  growth: 111%

## CCCSc1nc(NCCc2c[nH]c3ccccc23)c(C#N)c(-c2ccc(F)cc2)n1
[1]
  growth: 26.4%
[2]
  growth: 64.5%
[3]
  growth: 72.9%
[4]
  growth: 55.7%
[5]
  growth: 35.3%
[6]
  growth: 22.6%
[7]
  growth: 44.4%
[8]
  growth: 31.3%

## COc1ccc(/C=C/c2nc3ccccc3nc2Nc2cccc(C)c2)cc1
[1]
  growth: 77.7%
[2]
  growth: 99.9%
[3]
  growth: 98.3%
[4]
  growth: 95.3%
[5]
  growth: 67.3%
[6]
  growth: 87.3%
[7]
  growth: 116%
[8]
  growth: 97.2%

## CN(C)c1nc(NCCNS(=O)(=O)c2ccc(C3=Nc4c(N)nc(N)nc4NC(c4ccc(C(F)(F)F)cc4)C3)cc2)nc(Nc2ccc(F)cc2)n1 (configuration not stated)
[1]
  growth: 9.22% (active)
[2]
  growth: 19.3%
[3]
  growth: 9.17% (active)
[4]
  growth: 11.7%
[5]
  growth: -28.2% (active)
[6]
  growth: 2.12% (active)
[7]
  growth: -32.1% (active)
[8]
  growth: -4.83% (active)
[9]
  growth: -46.2% (active)

## CC(=O)OC[C@@]1(C)C2CC[C@]3(C)C(CC=C4C5CC(C)(C)CC[C@]5(C(=O)Nc5ccc(F)cc5)CC[C@]43C)[C@@]2(C)C[C@@H](OC(C)=O)[C@@H]1OC(C)=O (some centres not stated)
[1]
  growth: 30.7%
[2]
  growth: 41.7%
[3]
  growth: 44.2%
[4]
  growth: 36.8%
[5]
  growth: 27.3%
[6]
  growth: 22.9%
[7]
  growth: 48.6%
[8]
  growth: 44.6%

## Cc1ccc(NC(=O)[C@]23CCC(C)(C)CC2C2=CCC4[C@@]5(C)C[C@@H](O)[C@H](O)[C@@](C)(CO)C5CC[C@@]4(C)[C@]2(C)CC3)cc1 (some centres not stated)
[1]
  growth: 10.4%
[2]
  growth: 0.29% (active)
[3]
  growth: 26.2%
[4]
  growth: 40.1%
[5]
  growth: 4.26% (active)
[6]
  growth: 6.55% (active)
[7]
  growth: -6.83% (active)
[8]
  growth: -22.3% (active)

## COc1ccc2oc(=O)c(C3(C)NC(=O)c4c(/C=C/C(=O)OC(C)(C)C)cccc4N3)cc2c1 (configuration not stated)
[1]
  growth: 6.58% (active)
[2]
  growth: 3.69% (active)
[3]
  growth: 46.7%
[4]
  growth: 63.8%
[5]
  growth: 24.1%
[6]
  growth: 30%
[7]
  growth: 62.1%
[8]
  growth: 47%
[9]
  growth: 31.7%

## CN(C)CCCNC(=O)c1cc(NC(=O)c2cc(NC(=O)c3ccc(/C=C/c4ccccc4)cc3)cn2C)cn1C
[1]
  growth: 54.5%
[2]
  growth: 69.2%
[3]
  growth: 58.6%
[4]
  growth: 7.42% (active)
[5]
  growth: -85.9% (active)
[6]
  growth: 0.824% (active)
[7]
  growth: 42.3%
[8]
  growth: -16.5% (active)

## Cc1ccc([C@H]2C(C(=O)c3ccc(Cl)cc3)C3(N[C@@H]2c2ccccc2)C(=O)Nc2ccccc23)cc1 (some centres not stated)
[1]
  growth: 14.3%
[2]
  growth: 50.7%
[3]
  growth: 26.8%
[4]
  growth: 29.9%
[5]
  growth: 16%
[6]
  growth: 14%
[7]
  growth: 23.7%
[8]
  growth: 25.9%

## O=C(/C=C/Nc1ccc(Cl)cc1)c1ccc2c(c1)Nc1ccccc1S2
[1]
  growth: 62.1%
[2]
  growth: 24.6%
[3]
  growth: 55.1%
[4]
  growth: 54.8%
[5]
  growth: 40.1%
[6]
  growth: 39.2%
[7]
  growth: 44.2%
[8]
  growth: 69.3%
[9]
  growth: 43.4%

## Nc1cccc(SCc2cc3ccccc3[nH]c2=O)c1
[1]
  growth: 33.3%
[2]
  growth: 46.7%
[3]
  growth: 30.5%
[4]
  growth: 23.5%
[5]
  growth: 37.4%
[6]
  growth: 50.3%
[7]
  growth: 26.8%
[8]
  growth: 0.625% (active)

## COc1ccc(C2CC(c3ccc(S(=O)(=O)NCCNc4nc(Nc5ccc(F)cc5)nc(N(C)C)n4)cc3)=Nc3c(N)nc(N)nc3N2)cc1 (configuration not stated)
[1]
  growth: 66.2%
[2]
  growth: 57.1%
[3]
  growth: 83.3%
[4]
  growth: 96%
[5]
  growth: 47.6%
[6]
  growth: 51.2%
[7]
  growth: 90.6%
[8]
  growth: 82.5%

## COc1ccc2c(c1)c(-c1cc(N)n3nc(-c4cn(C)c5ccccc45)cc3n1)cn2C
[1]
  growth: -57.4% (active)
[2]
  growth: -22.4% (active)
[3]
  growth: -75.6% (active)
[4]
  growth: -58.5% (active)
[5]
  growth: -60.6% (active)
[6]
  growth: -88.6% (active)
[7]
  growth: -82% (active)
[8]
  growth: -60.6% (active)

## CC1(C)CC[C@]2(C(=O)O)CC[C@]3(C)C(=CCC4[C@@]5(C)C[C@@H](O)[C@@H]6OC(c7cccc(Br)c7)OC[C@@]6(C)C5CC[C@]43C)C2C1 (some centres not stated)
[1]
  growth: 39.4%
[2]
  growth: 44.4%
[3]
  growth: 61.2%
[4]
  growth: 25%
[5]
  growth: 18.6%
[6]
  growth: 10.8%
[7]
  growth: 34.8%
[8]
  growth: 20.8%
[9]
  growth: 23.6%

## O=C(NN1C(=O)/C(=C/C=C/c2ccc([N+](=O)[O-])o2)SC1=S)c1ccccc1O
[1]
  growth: -59.4% (active)
[2]
  growth: -91.3% (active)
[3]
  growth: -89.7% (active)
[4]
  growth: -69.5% (active)
[5]
  growth: -49.7% (active)
[6]
  growth: -68.5% (active)
[7]
  growth: -97% (active)
[8]
  growth: -83.5% (active)
[9]
  growth: -75.4% (active)

## O=C1c2c(c3c4cc(F)ccc4oc3c3[nH]c4ccc(Br)cc4c23)C(=O)N1O
[1]
  growth: 23.9%
[2]
  growth: 1.19% (active)
[3]
  growth: 37.1%
[4]
  growth: 34.9%
[5]
  growth: 15.6%
[6]
  growth: 34.5%
[7]
  growth: 63.5%
[8]
  growth: 34.5%

## COc1ccc(NC(=O)[C@@H](N)Cc2ccccc2)cc1C(=O)Nc1cccc(C2CC(=O)c3c(cc(OC)c(OC)c3OC)O2)c1 (some centres not stated)
[1]
  growth: 25.3%
[2]
  growth: 19.8%
[3]
  growth: 56.8%
[4]
  growth: 50.9%
[5]
  growth: 28.1%
[6]
  growth: 45.2%
[7]
  growth: 114%
[8]
  growth: 35.1%

## CC(C)c1sc(NC(=O)c2cc(NC(=O)c3cc(NC(=O)c4nccn4C)cn3C)cn2C)nc1C(=O)NCCCN(C)C
[1]
  growth: 75.8%
[2]
  growth: 57.7%
[3]
  growth: 70.9%
[4]
  growth: 66.6%
[5]
  growth: 69.7%
[6]
  growth: 44.2%
[7]
  growth: 84.3%
[8]
  growth: 111%

## COCOc1cc2c(=O)c(C)c(C(=O)N[C@@H](Cc3ccccc3)C(O)C(=O)NCc3ccccc3)oc2cc1OC (some centres not stated)
[1]
  growth: 40.7%
[2]
  growth: -35.5% (active)
[3]
  growth: 11.2%
[4]
  growth: 31.1%
[5]
  growth: 17.3%
[6]
  growth: -10.4% (active)
[7]
  growth: 57.3%
[8]
  growth: -32.6% (active)

## O=C(COc1ccc(NC(=O)Nc2ccc(Cl)cc2)cc1)N/N=C/c1ccccc1
[1]
  growth: -81.6% (active)
[2]
  growth: -51.4% (active)
[3]
  growth: -88.5% (active)
[4]
  growth: -75.2% (active)
[5]
  growth: -78.6% (active)
[6]
  growth: -40% (active)
[7]
  growth: -77.4% (active)
[8]
  growth: -70.3% (active)

## N=C1N=C(SCc2nc3ccccc3[nH]2)NC(=O)/C1=C/c1ccc(Cl)cc1
[1]
  growth: 93.2%
[2]
  growth: 114%
[3]
  growth: 102%
[4]
  growth: 98.5%
[5]
  growth: 96.9%
[6]
  growth: 105%
[7]
  growth: 109%
[8]
  growth: 104%

## COc1ccc(C2=NN(C(C)=O)C(c3ccc(OCc4ccc(Cl)cc4)c(OC)c3)C2)cc1OC (configuration not stated)
[1]
  growth: 10.2%
[2]
  growth: 33.8%
[3]
  growth: 43%
[4]
  growth: 61.2%
[5]
  growth: 20.1%
[6]
  growth: 35.3%
[7]
  growth: 83.4%
[8]
  growth: 39%
[9]
  growth: 31.1%

## CCN(CC)c1ccnc(CNCCSC(c2ccccc2)(c2ccccc2)c2ccc(C)cc2)c1
[1]
  growth: -67.8% (active)
[2]
  growth: -91.9% (active)
[3]
  growth: -90.6% (active)
[4]
  growth: -72.2% (active)
[5]
  growth: -82.4% (active)
[6]
  growth: -88.2% (active)
[7]
  growth: -96.4% (active)
[8]
  growth: -83.9% (active)
[9]
  growth: -92.3% (active)

## COc1ccc(-c2nc3cc(C)ccc3n2CC(=O)N=Nc2c(O)[nH]c3ccc(OC)cc23)cc1
[1]
  growth: -60% (active)
[2]
  growth: -85.4% (active)
[3]
  growth: -67.8% (active)
[4]
  growth: -48.2% (active)
[5]
  growth: -50.3% (active)
[6]
  growth: -97.4% (active)
[7]
  growth: -67.9% (active)
[8]
  growth: -79.5% (active)

## O=[N+]([O-])c1ccc(/C=C/c2nc3ccccc3n3c(=S)[nH]nc23)cc1
[1]
  growth: 67.5%
[2]
  growth: 59.1%
[3]
  growth: 82.8%
[4]
  growth: 87.3%
[5]
  growth: 51.2%
[6]
  growth: 70.6%
[7]
  growth: 93.4%
[8]
  growth: 79.3%

## Cc1ccc([C@H]2C(C(=O)c3ccc(Cl)cc3)C3(N[C@@H]2c2ccccc2)C(=O)Nc2ccc(Cl)cc23)cc1 (some centres not stated)
[1]
  growth: 31.6%
[2]
  growth: 80.9%
[3]
  growth: 64.3%
[4]
  growth: 64.1%
[5]
  growth: 16.7%
[6]
  growth: 23.7%
[7]
  growth: 18.8%
[8]
  growth: 34.8%
[9]
  growth: 47.9%
